# Screening results (PubChem BioAssay)
# This is a sample that favours compounds with a hit; in the whole collection about 1.8% have one here.
# hERG WT inh = inhibitors of human wildtype KCNH2 potassium channel; Q12809; activity change, % at 1.84 µM; actives 0.37% (n = 340,000); AID 720551; U2OS, BacMam KCNH2, thallium flux FluxOr; active compounds read low;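 active = maximum activity change below -70%; inconclusive = maximum activity change between -70% and -50%; inactive = maximum activity change above -50%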; also: % is scaled to controls: 0 for no effect and ±100 for the full control effect
#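 U2OS cells were transduced with wild-type KCNH2 virus (2.03 x 10^8 / mL) for 4 h at room temperature, then cultured overnight at 37 C. Thallium flux was read with FluxOr dye. Rate constants were normalized to DMSO controls.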
# A-T KAP1 phos = candidate therapy for ataxia-telangiectasia. F2112 A-T fibroblasts, KAP-1 phosphorylation AlphaLISA; neocarzinostatin DNA damage 30 min before lysis. Potency, µM (doses to about 57.5 µM), without a hit: at the top dose activation, most hits filed as activators. actives 0.19% (n = 320,000). AID 485349; also: potency is read from the fitted curve at half-maximal effect; % of control where 0% means no effect; nearly all actives have a fitted effect of over 45% in size
#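 hTERT-immortalized A-T patient fibroblasts (F2112), 500 cells/well in OPTI-MEM, 1% FBS, got compounds for 60 min, then NCS for 30 min at 37C. Lysates were then assayed for phospho-KAP-1 by AlphaLISA (anti-pKAP1 donor, anti-KAP1 acceptor beads), 6 hr at 25C.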
# KCNH2 3.1 inh = KCNH2 3.1 (human) potassium channel inhibition; AID 720553; U2OS KCNH2 3.1, thallium flux FluxOr; active compounds read low; actives 0.95% (n = 340,000); activity change, % (tested at about 1.8 µM);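 active = maximum activity change below -70%; inconclusive = maximum activity change from -70% to -50%; inactive = maximum activity change above -50%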;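 also: thallium influx rate constant from kinetic fluorescence after stimulation buffer; % is scaled to controls: 0 for no effect and ±100 for the full control effect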
#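 Thallium flux read-out: FluxOr dye with Red40 quencher in HBSS/HEPES, 45 min at RT. Rate constants from kinetic reads were normalized to positive and negative DMSO controls. Cells: U2OS virally expressing the 3.1 isoform.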
# 12-LOX inh = ALOX12 (human) lipoxygenase inhibition. P18054. purified 12hLO, xylenol orange hydroperoxide absorbance. Potency, µM (series often up to 108 µM), inactives show at the top dose activity change, negative = inhibition, actives largely listed as inhibitors. actives 1.1% (n = 580,000). AID 1671190; also: potency is read from the fitted curve at half-maximal effect; % is scaled to controls: 0 for no effect and ±100 for the full control effect
# Target sequence (P18054 whole entry, looked up): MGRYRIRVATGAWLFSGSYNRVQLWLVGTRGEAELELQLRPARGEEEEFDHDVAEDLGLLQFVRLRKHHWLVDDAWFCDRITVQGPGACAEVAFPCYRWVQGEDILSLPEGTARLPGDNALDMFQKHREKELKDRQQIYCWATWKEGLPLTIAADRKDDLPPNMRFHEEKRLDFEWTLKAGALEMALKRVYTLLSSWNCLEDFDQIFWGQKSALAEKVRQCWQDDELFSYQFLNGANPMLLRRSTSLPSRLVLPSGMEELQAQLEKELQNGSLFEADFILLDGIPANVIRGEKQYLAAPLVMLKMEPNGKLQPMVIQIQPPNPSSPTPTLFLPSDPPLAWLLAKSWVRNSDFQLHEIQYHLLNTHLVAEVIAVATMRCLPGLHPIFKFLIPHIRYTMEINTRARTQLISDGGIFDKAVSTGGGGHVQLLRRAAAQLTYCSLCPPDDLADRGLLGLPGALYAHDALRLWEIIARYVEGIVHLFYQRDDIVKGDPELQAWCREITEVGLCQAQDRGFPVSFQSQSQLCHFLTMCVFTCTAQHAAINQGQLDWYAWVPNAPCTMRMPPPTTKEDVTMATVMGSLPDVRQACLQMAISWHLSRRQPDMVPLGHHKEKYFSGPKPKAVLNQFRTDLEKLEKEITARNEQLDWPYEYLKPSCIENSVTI
#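 Purified human 12hLO (150 nM final) in 25 mM Hepes, 0.01% Triton X-100, pH 7.0 was preincubated 15 min at room temperature with compound. Then 40 uM arachidonic acid was added, 30 min. Hydroperoxide was read by Fe-XO absorbance ratio 573/405 nm.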
# * marks the source's active call; other numbers are inactive results; ? = inconclusive; / = no result given; [ ] = another dose, or the depositor's remark. Unless noted, calls follow the shape of the dose curve; as a rule, active = well fitted curve in the direction sought with a large enough effect; inconclusive = small, poorly fitted or top-dose-only effect, or another doubt; inactive = no such curve, though single readings can be large; an effect the other way counts as inactive or inconclusive.
SMILES,hERG WT inh,A-T KAP1 phos,KCNH2 3.1 inh,12-LOX inh
COc1ccc(Cn2nnnc2C(c2ccc(C)cc2)N2CCN(C3CCCC3)CC2)cc1 (centres undefined),16.5,2.4%,-73.3*,?
[N-]=C=C1C(=O)NC(=O)C([n+]2ccc(-c3ccncc3)cc2)C1c1ccccc1C(F)(F)F (centres undefined),-5.0,-6.1%,6.0,?
CN(C)c1ccc(CN2CCC3(CC2)COc2ccccc2C(=O)N3)cc1,/,/,/,39.8µM*
CN(C)C(=O)c1ccc(Nc2cc3c(cn2)cc(-c2ccc(C(=O)N(C)C)cc2)n3Cc2ccccc2)cc1,/,/,/,18.4%
c1ccc(N(c2ccccc2)c2nc(N3CCCC3)nc(-n3ccnc3)n2)cc1,4.7,20.5%,-8.2,0.0%
O=C(NCc1ccc(S(=O)(=O)N2CCOCC2)cc1)c1ccc(Cl)cc1O,/,/,/,9.5%
CCCNC(=O)c1coc(COc2ccc3c(c2)C(c2ccc(F)cc2)N(C(=O)C(C)C)CC3)n1 (centres undefined),/,/,/,-2.4%
Cc1ccccc1NC(=O)N1CCc2c(sc3c2CCCC3)C1c1ccccc1 (centres undefined),/,/,/,2.0%
Cc1ccc(C(=O)Nc2ccc3c(c2)C(=O)NC3=O)cc1,28.1,1.3%,3.5,?
O=C(NCCN1CCC(n2c(=O)[nH]c3ccccc32)CC1)c1ccccc1,/,/,/,-56.8%
COc1ccc(S(=O)(=O)Nc2c(NC3CCCC3)c3ccccc3oc2=O)cc1OC,/,/,/,-2.6%
COc1ccc(C(=O)NC2CC2)cc1OC1CCN(Cc2cc(C)c(C)cc2C)CC1,?,19.8%,-75.4*,1.6%
Cc1ccc(CNC(=O)c2nnn(-c3cccc(C)c3)c2N)cc1,24.7,11.8%,-107.6*,?
COc1cccc(/C=C(/C#N)C(=O)c2c(Cl)cccc2Cl)c1OC,/,/,/,20µM*
CCc1noc(-c2ccn3c(CNC(=O)Cc4ccccc4Cl)nnc3c2)n1,/,/,/,28.6%
COC(=O)c1ccc2c(c1)nc1n2[C@@H](CNCc2ccc(C(F)(F)F)cc2)COC1,/,/,/,14.9%[176 µM]
CN(Cc1ccccc1)C(=O)c1noc(-c2ccc(F)cc2)n1,/,/,/,-11.2%
COc1ccccc1C(=O)NNC(=S)NC(=O)c1cc(OC)c(OC)c(OC)c1,-9.3,-3.5%,12.3,39.8µM*
O=C(CC(=O)c1cc(Cl)ccc1O)c1ccccc1,0.0,15.6%,-8.5,-6.6%
CCOc1ccc(CN2CCC3(CC2)Cc2ccccc2CNC3=O)cc1,/,/,/,0.0%[6.33 µM]
CCCCCn1c(=O)[nH]c2cc(C(=O)NCCCN(CC)CC)ccc2c1=O,5.4,-4.2%,-83.7*,?
Cc1ccc(-c2cc(C(=O)N3CCN(C(=O)C4CC4)CC3)c3ccccc3n2)o1,/,/,/,22.4µM*
CCOc1ccccc1NC(=O)CSc1nnc(Cc2cccn2C)n1-c1ccc(F)cc1,-2.8,-1.3%,-0.4,-4.4%
O=C(CC1CCCC1)N1CCCCCC1CN1CCOCC1 (centres undefined),/,/,/,15.3%
Cc1ccc(-n2c(=S)[nH]c3sc4c(c3c2=O)CCc2ccccc2-4)cc1,20.8,4.1%,7.8,?
SMILES,hERG WT inh,A-T KAP1 phos,KCNH2 3.1 inh,12-LOX inh
OC1(c2ccc(Cl)cc2)CCN(Cc2cn[nH]c2-c2ccc(F)cc2)CC1,-6.2,-5.1%,-87.6*,?
CC(C)NC(=O)C(C)N1CCN(S(=O)(=O)c2ccc3ccccc3c2)CC1 (centres undefined),-0.3,-6.7%,0.6,1.41µM*
O=C(NC1CCCCC1)C(c1cccc2ccccc12)n1c(=O)c(-c2ccco2)nc2ccccc21 (centres undefined),/,/,/,17.8µM*
COc1ccc(CNc2nc(-c3cccnc3)nn2S(C)(=O)=O)cc1,1.5,-0.7%,-75.6*,-0.8%
Clc1ccc(-c2ccn[nH]2)cc1,7.2,4.9%,8.2,?
COc1ccc(CN2CCC(C(=O)c3ccc(F)cc3)CC2)cc1,-7.4,2.5%,-73.0*,?
O=C(CSc1ncccc1C(=O)O)NC1CCCCCCC1,-2.8,1.3%,-79.3*,0.0%
CC(C)(c1cc(Br)c(O)c(Br)c1)c1cc(Br)c(O)c(Br)c1,1.6,-3.7%,7.3,44.7µM*
COc1ccc(Nc2nc(N)nc(CN3CCC(Cc4ccccc4)CC3)n2)cc1,-40.6,6.8%,-116.0*,26.1%
O=C(NC1CCN(Cc2ccc(Cl)cc2Cl)CC1)c1ccccc1,-2.0,-2.3%,-83.6*,-26.6%
Cn1c(SCC(=O)Nc2cccc(C(=O)O)c2)nnc1-c1ccc(Cl)cc1,/,/,/,-13.8%
Cc1ccc(N2C(=O)c3ccc(C(=O)N4CCN(c5ccc(C)c(C)c5)CC4)cc3C2=O)cc1,3.8,4.6%,4.0,-1.7%
COc1ccc(CCNCC(=O)Nc2ccc(C)c(Br)c2)cc1OC,12.8,-0.5%,-72.2*,?
O=C(c1ccc(F)cc1)N1CCC(c2nn(-c3ccc(Cl)cc3)c(=O)[nH]2)CC1,/,/,/,35.5µM*
CC1CC[C@@]2(OC1)O[C@H]1CC3[C@@H]4C[C@@H](O)[C@@]5(O)C[C@@H](O)[C@H](O)C[C@]5(C)[C@H]4CC[C@]3(C)[C@H]1[C@@H]2C (some centres undefined),-91.8*,-11.4%,-0.4,3.2%
CCOC(=O)N1CCN(Cc2nc(N)nc(Nc3ccc(Cl)cc3)n2)CC1,6.2,0.0%,-99.6*,3.5%
N#Cc1cccc(/C=C2\CSc3ccccc3C2=O)c1,/,/,/,39.8µM*
COc1ccccc1CNC(=O)CCc1nnc2ccc(NCc3ccco3)nn12,/,/,/,-0.2%
COc1cc(/C=C(/C#N)C(=O)c2c(Cl)cccc2Cl)cc(OC)c1,/,/,/,28.2µM*
CC(C)N1C(=O)S/C(=C/c2ccc(Sc3nc4ccccc4[nH]3)o2)C1=O,-129.6*,7.4%,2.6,-23.0%
O=C(COC(=O)c1ccccc1C(=O)c1ccccc1)NCCc1ccccc1,-0.9,2.4%,-2.3,0.7%
Cc1nc(NC(=O)CSc2nnc(C)n2CC2CCCO2)sc1C (centres undefined),-188.1*,1.5%,15.1,-14.1%
Cc1ccc(NNC(=S)Nc2ccc(C(C)C)cc2)c(C)c1,2.0,1.7%,-16.8,35.5µM*
CCN1C(=O)C2CC3(CCN(C(=O)NCCCOC)CC3)CN2C1=O (centres undefined),/,/,/,11.4%
CCOc1ccc(CN2CCN(c3ncnc4scc(-c5ccccc5)c34)CC2)cc1,-141.4*,10.7%,-116.1*,?
C/C=C(\C)C(=O)NCCN1C2=NC[C@H](Cc3ccccc3)N2C[C@@H]1Cc1ccc(OC)cc1,-25.8,/,-83.2*,-2.3%
Cc1cccc(CNC(=O)Cn2c(C)ccc(NS(C)(=O)=O)c2=O)c1,/,/,/,10.0%
O=C(CN1C(=O)NC2(CCCCC2)C1=O)Nc1ccc(C(F)(F)F)cc1,/,/,/,4.9%
O=C(NC1CCCCCCC1)c1cc(Sc2cccc(Cl)c2)nc2ccccc12,/,/,/,8.5%
